In PMC13494018:

B1: design_622_fcc41892-afde-4fb9-b6e8-b664fffd6a75_281_dldesign_0_cycle1_af2pred (protein)
chain: MKEKEKKLVEEAEKLLKEAKALPATPEGAQQAVQYGQKAAELGKKIKEAGGTKEAAEKAYQYANEAFKIAAQLGAQAA
B2: design_622_fcc41892-afde-4fb9-b6e8-b664fffd6a75_655_dldesign_0_cycle1_af2pred (protein)
chain: SMEAAAREAGKAEAEKVFAEAKAEGLGLGEAAKRIHDIFSKVSKFNPEFGAIARNAALAELQKLALAADA
B3: design_622_fcc41892-afde-4fb9-b6e8-b664fffd6a75_876_dldesign_0_cycle1_af2pred (protein)
chain: AEAERLRAGAESVLKMADVAYQAAKASAANPAAVAQAIASMTAAYKNAAELYREAGDEEKAKAALAKGDADVAAAKALAA
B4: design_622_fcc41892-afde-4fb9-b6e8-b664fffd6a75_393_dldesign_0_cycle1_af2pred (protein)
chain: AAAEAAAKAAALKAKADAAAAKGEEYYAKGKEYAAKGDVEKASEYYLEAIKYYSEAAKYYAKVDPALADAAMKKAQEATKQMMALAK
B5: design_622_fcc41892-afde-4fb9-b6e8-b664fffd6a75_877_dldesign_0_cycle1_af2pred (protein)
chain: SEEYRRRAEELERRAREAAEEARRAERAEELRRYAEELRRIANEAMRLAMEAAQAGGDPEVVVRAVEVAVEALRAAGEAYRRAEELE
B6: design_622_fcc41892-afde-4fb9-b6e8-b664fffd6a75_1399_dldesign_0_cycle1_af2pred (protein)
chain: GAALAAAKGVAEQVKRVAEEAEAADPSLAPIMEEYKRRAEELLKKAQENASDEAKVNEYLAELVELLGEVARLRREALAA
B7: design_622_fcc41892-afde-4fb9-b6e8-b664fffd6a75_413_dldesign_0_cycle1_af2pred (protein)
chain: SEKEEASKKLKELEEEGNKAYEKGKAAAAAGDTGAAGAELVKIVKMSSEAYKLSKYIPEEGKKVSDELSAKAVELSKLLTA
B8: design_622_fcc41892-afde-4fb9-b6e8-b664fffd6a75_1089_dldesign_0_cycle1_af2pred (protein)
chain: AATKEEAQKAMVEASEVATELLRKAGEAYKAGDEELAEELRRAANELMRAMVQAAKDPAKGLEAVKKAVERGKELLKRAEEALKKA
B9: design_622_fcc41892-afde-4fb9-b6e8-b664fffd6a75_667_dldesign_0_cycle1_af2pred (protein)
chain: SAEEAVRKGEELTREAIKLAEEAVKGTPEKAKKAVEEIVKKMAEAIKASPAYGLLIANQARAIYLEAGKEDEAKAVKEGYKKALELAA
B10: design_622_fcc41892-afde-4fb9-b6e8-b664fffd6a75_786_dldesign_0_cycle1_af2pred (protein)
chain: DLLAEALRLAERAVEALREDPEEGRRLLEELAELGRRALAEKGDGLAVLLGLAARRALRLLEEDPEEARDFLERAVAFVRAQS
B11: design_622_fcc41892-afde-4fb9-b6e8-b664fffd6a75_788_dldesign_0_cycle1_af2pred (protein)
chain: SAAAEQLTLAAVRALSASAVAAEDPASSEQLFAVARDIADAASPETRARGLAIVDAARARAAARRAARAAAA
B12: design_622_fcc41892-afde-4fb9-b6e8-b664fffd6a75_365_dldesign_0_cycle1_af2pred (protein)
chain: AEAAKKNIEIAAKAGEAAVKNLKTMKPEDAKKLYEVVKDLAEYMKEQGKKAPEQAELAKEKAEKIEEEAKKALKEVEEKGKKA
B13: design_622_fcc41892-afde-4fb9-b6e8-b664fffd6a75_1097_dldesign_0_cycle1_af2pred (protein)
chain: SASEVAIKGGTALVNGAARAGIERIRRAGGGEADVERVKKIAEEAKKKIKAAKADAAKIGAIASEAVEEIRKLTEEVEKKA
B14: design_622_fcc41892-afde-4fb9-b6e8-b664fffd6a75_1349_dldesign_0_cycle1_af2pred (protein)
chain: AEASQALARRFIDATLAQMLAQIAAASAEEARRIAEAGLKAIEVAAQALPAEERAARVAEARERGAAAIAAKE
B15: design_622_fcc41892-afde-4fb9-b6e8-b664fffd6a75_1277_dldesign_0_cycle1_af2pred (protein)
chain: SEEIIKKAEEIKEKAEKLLKEAAKLTPEQQKAAIKEMSKNLGELTELAKTASPEELKVINEAMNAAAKASVALAAKAA
B16: design_622_fcc41892-afde-4fb9-b6e8-b664fffd6a75_1048_dldesign_0_cycle1_af2pred (protein)
chain: NPAVERARNVAEYAKQLIDFATANPAVPQALVDAAKAVLEAATKAAKEAEEDPSKAPEVLKRADEALAQANAISAQAAKAATAA
B17: design_622_fcc41892-afde-4fb9-b6e8-b664fffd6a75_572_dldesign_0_cycle1_af2pred (protein)
chain: EEELKKAVEEAKKEAKKAIETATQAIKLAQNYPALQAMAQAVKDAAKKALEKAEKGDLETAKRELQALKANLQMAQLLLESAQAG
B18: design_622_fcc41892-afde-4fb9-b6e8-b664fffd6a75_1090_dldesign_0_cycle1_af2pred (protein)
chain: AAALAEATAMQFVRQAKATTDPERKRALARGAALALQSVVSPEEAARKTAEMAEALGAPPEVIAAARALL
B19: design_622_fcc41892-afde-4fb9-b6e8-b664fffd6a75_316_dldesign_0_cycle1_af2pred (protein)
chain: DALKVIEEYTKKALENIEDRELAALYLANMGVKVAQLVGDGSIGALAMKAAAEAYKSSVEEAKKIIKETAEKIKKIVE

Target: CD276, Q5ZPR3
Sequence (Q5ZPR3 whole entry): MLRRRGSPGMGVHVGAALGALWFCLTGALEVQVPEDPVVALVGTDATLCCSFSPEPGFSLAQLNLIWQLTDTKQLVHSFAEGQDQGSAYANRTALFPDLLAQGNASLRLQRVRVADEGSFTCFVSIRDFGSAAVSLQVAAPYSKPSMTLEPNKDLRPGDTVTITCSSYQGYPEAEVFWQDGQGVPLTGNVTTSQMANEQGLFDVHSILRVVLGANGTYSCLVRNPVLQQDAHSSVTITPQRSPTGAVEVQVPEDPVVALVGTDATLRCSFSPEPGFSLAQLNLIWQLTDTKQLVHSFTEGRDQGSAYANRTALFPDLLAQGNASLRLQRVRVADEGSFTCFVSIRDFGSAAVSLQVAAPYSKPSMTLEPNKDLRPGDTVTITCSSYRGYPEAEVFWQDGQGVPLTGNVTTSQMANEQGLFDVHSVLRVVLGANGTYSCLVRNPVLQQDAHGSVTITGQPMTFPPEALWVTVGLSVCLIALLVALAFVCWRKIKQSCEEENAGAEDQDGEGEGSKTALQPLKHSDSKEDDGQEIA

Binding in a display sort, inactive:
B1 not found, B2 not found, B3 not found, B4 not found, B5 not found, B6 not found, B7 not found, B8 not found, B9 not found, B10 not found, B11 not found, B12 not found, B13 not found, B14 not found, B15 not found, B16 not found, B17 not found, B18 not found, B19 not found
